The panel holds about 83,000 compounds, 20% with a hit somewhere; the sample as a whole holds those more often.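 Cell lines were cultured in 96-well plates, exposed to a single compound concentration, and assessed for percent growth 48 hours later.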 Unmarked numbers belong to inactive results. Active and inactive are the calls of the source. The calls were made as follows: active = growth percent below 10; inactive = the rest.
Each compound was assayed on MALME-3M melanoma (assay: NCI-60 one-dose screen, 48 h (100 = growth as untreated, 0 = no growth, -100 = all killed)). Conditions: 10 µM unless noted.

Q: Which growth does the source give for `O=C(c1ccccc1)c1ccc2nc(-c3ccc(F)cc3)[nH]c2c1` here?
A: The growth was 73%.

Q: Which growth does the source give for `CC1(C)CC[C@]2(C(=O)O)CC[C@]3(C)C(=CCC4[C@@]5(C)C[C@@H](O)[C@@H]6OC(c7ccc(F)cc7)OC[C@@]6(C)C5CC[C@]43C)C2C1` (some centres undefined) here?
A: Its growth is 39%.

Q: How did the growth turn out when `N/C(=N\c1nc2ccccc2s1)NC(=O)Nc1ccc(Cl)cc1Cl` was run?
A: The growth was -75.2% (active).

Q: With `CCCCSc1nc(Nc2ccc(S(N)(=O)=O)cc2)c(C#N)c(-c2cc(OC)c(OC)c(OC)c2)n1` as the compound, how does the growth read?
A: Its growth is 8.31% (active).

Q: Which growth does the source give for `O=C(COc1ccc2c(c1)CCCC(=O)N2)NCc1ccccc1` here?
A: The growth was 95.6%.

Q: Which growth does the source give for `Nc1nc(-c2ccccc2)c(N=Nc2ccc([N+](=O)[O-])cc2Cl)s1` here?
A: The growth was 108%.

Q: How did the growth turn out when `CC1(C)CC[C@]2(C(=O)O)CC[C@]3(C)C(=CCC4[C@@]5(C)C[C@@H](O)[C@@H]6OC(c7cccc(Br)c7)OC[C@@]6(C)C5CC[C@]43C)C2C1` (some centres undefined) was run?
A: Its growth is 73.9%.

Q: How did the growth turn out when `C#CCOc1ccc(/C=N/Nc2nc(-c3cc4cc(OC)ccc4oc3=O)cs2)cc1OC` was run?
A: Its growth is 2.64% (active).

Q: With `N#Cc1c(NCc2ccccc2)n[nH]c1Nc1ccccc1` as the compound, how does the growth read?
A: Its growth is 21.9%.

Q: With `COc1cc2oc(-c3cccc(C(=O)Nc4ccc(Cl)cc4)c3)cc(=O)c2c(OCC(=O)N[C@@H](Cc2ccccc2)C(=O)O)c1OC` as the compound, how does the growth read?
A: Its growth is 107%.

Q: How did the growth turn out when `Cn1cc(-c2cc3nc(-c4c[nH]c5ccc(Cl)cc45)cc(N)n3n2)c2ccccc21` was run?
A: The growth was -74.4% (active).

Q: Which growth does the source give for `C#C[C@]1(O)CC[C@H]2[C@@H]3CC=C4c5sc(-c6ccc([N+](=O)[O-])cc6)nc5CC[C@]4(C)[C@H]3CC[C@@]21C` here?
A: Its growth is -28.9% (active).

Q: For `O=C(CSc1nc2ccccc2c(=O)[nH]1)NCCN1CCCCC1`, which growth is on record?
A: Its growth is 97.3%.

Q: `C#CCOc1cc(N(CC)CC)ccc1C(C(=O)NC(C)(C)C)N(C(=O)C1CCc2cc(F)ccc2O1)c1ccc(F)c(Cl)c1` (centres undefined) was tested. Which growth did it give?
A: The growth was 81.7%.

Q: `O=c1oc2ccccc2cc1-c1csc(N2N=C(c3ccccc3)CC2c2ccc(N3CCOCC3)cc2)n1` (centres undefined) was tested. Which growth did it give?
A: Its growth is 116%.

Q: `Cn1cc(-c2cc(N)n3nc(-c4cn(C)c5ncccc45)cc3n2)c2cccnc21` was tested. Which growth did it give?
A: Its growth is 97.3%.

Q: How did the growth turn out when `COc1ccc(-c2ccnc(SCc3cc4cc(OC)ccc4[nH]c3=O)n2)cc1` was run?
A: Its growth is 36.7%.

Q: Which growth does the source give for `CCOc1ccc(-c2c(C#N)c(-c3ccc(Cl)cc3)nc3n[nH]c(-c4ccc(Cl)cc4)c23)cc1OC` here?
A: The growth was 46.7%.

Q: Which growth does the source give for `CN(C)c1ccnc(NCCCSC(c2ccccc2)(c2ccccc2)c2ccccc2)c1` here?
A: The growth was -94.6% (active).

Q: How did the growth turn out when `O=C(Cn1c(/C=C/c2ccccc2)nc2ccccc2c1=O)Nc1ccccc1` was run?
A: Its growth is 69.9%.

Q: How did the growth turn out when `O=C(O)c1cccc(-c2ccc(/C=N/NC(=O)c3[nH]c4ccc(Br)cc4c3-c3ccccc3)s2)c1` was run?
A: The growth was 57.9%.

Q: How did the growth turn out when `C#CCOc1cc(N(CC)CC)ccc1C(C(=O)NC(C)(C)C)N(C(=O)C1CCc2cc(F)ccc2O1)c1cc(C)cc(C)c1` (centres undefined) was run?
A: Its growth is 59.4%.

Q: With `COc1cc2c(c(OC)c1OC)C(=O)CC(c1cccc(NC(=O)c3cc(NC(=O)[C@@H](N)CO)ccc3C)c1)O2` (some centres undefined) as the compound, how does the growth read?
A: Its growth is 103%.

Q: `C#CCOc1ccc(/C=N/Nc2nc(-c3ccc(F)cc3)cs2)cc1OC` was tested. Which growth did it give?
A: Its growth is 86.3%.

Q: For `Cc1cc2c(cc1Cl)C(=O)/C(=C/c1ccc(F)cc1)O2`, which growth is on record?
A: Its growth is 100%.

Q: `Cn1cc(-c2cc3nc(-c4cn(C)c5ncccc45)cc(N)n3n2)c2cc(Cl)ccc21` was tested. Which growth did it give?
A: Its growth is -97.4% (active).

Q: With `COc1ccc2[nH]cc(-c3cc(N)n4nc(-c5cn(C)c6ccccc56)cc4n3)c2c1` as the compound, how does the growth read?
A: Its growth is -75.5% (active).

Q: For `COc1ccc(Cc2nn(CC(=O)N/N=C/c3ccc(F)cc3)c(=O)c3c(C)noc23)cc1`, which growth is on record?
A: The growth was -0.917% (active).

Q: With `Cc1ccc(NCC(=O)Cn2cc(COc3ccc(C=Nc4cnc5ccccc5c4)cc3)nn2)cc1` as the compound, how does the growth read?
A: Its growth is 102%.

Q: `Cc1cccc(NC(=O)CN2CCN(c3ncnc4c3cnn4-c3ccccc3)CC2)c1` was tested. Which growth did it give?
A: Its growth is 99.4%.

Q: For `Cn1cc(-c2nc(N)nnc2-c2c[nH]c3ccc(F)cc23)c2cc(Br)cnc21`, which growth is on record?
A: The growth was 21.6%.

Q: For `COc1ccc2[nH]cc(-c3nnc(N)nc3-c3cn(C)c4ncc(Br)cc34)c2c1`, which growth is on record?
A: The growth was 121%.

Q: With `COc1ccc(NC(=O)[C@H](C)N)cc1C(=O)Nc1cccc(C2CC(=O)c3c(cc(OC)c(OC)c3OC)O2)c1` (some centres undefined) as the compound, how does the growth read?
A: Its growth is 105%.

Q: For `CC1(C)CC[C@]2(C(=O)O)CC[C@]3(C)C(=CCC4[C@@]5(C)C[C@@H](O)[C@@H]6OC(c7ccco7)OC[C@@]6(C)C5CC[C@]43C)C2C1` (some centres undefined), which growth is on record?
A: Its growth is 9.79% (active).

Source: PubChem BioAssay (NCI)
